# Test results as given in PubChem BioAssay (NCATS).
# Inconclusive results are not listed. Where a call stands in place of a potency, no number is given. A number with no mark means an inactive call. Activity calls are given as the source filed them. Calls come from the whole dose curve; as a rule, active = well fitted inhibition curve with a large enough effect; inconclusive = small, poorly fitted or top-dose-only effect; inactive = flat fitted curve, though single readings scatter.
# Experiments:
# 3D7 = assay: qHTS profiling for inhibitors of Plasmodium falciparum proliferation (AID 504749); note: nearly all actives have a fitted effect of over 60% in size; conditions: P. falciparum in erythrocytes, SYBR Green DNA, 72 h; series mostly up to 28.7 µM
# Outline: (§1)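 Infected RBCs, 0.3% parasitemia/2.5% Hct final; cpd 72 h, 37 C, 5% CO2; lysis buffer with saponin/triton/SYBR Green I, o/n RT dark; FI 485/535; norm. to artemisinin (0.29 uM) and DMSO.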
# 7G8 = assay: as above; conditions: P. falciparum in erythrocytes, SYBR Green DNA, 72 h; series mostly up to 28.7 µM
# Outline: as §1
# AA1029 = assay: as above; conditions: P. falciparum in erythrocytes, SYBR Green DNA, 72 h; series mostly up to 28.7 µM
# Outline: as §1
# C2A = assay: as above; conditions: P. falciparum in erythrocytes, SYBR Green DNA, 72 h; series mostly up to 28.7 µM
# Outline: as §1
# CP191 = assay: as above; conditions: P. falciparum in erythrocytes, SYBR Green DNA, 72 h; series mostly up to 28.7 µM
# Outline: as §1
# CP192 = assay: as above; conditions: P. falciparum in erythrocytes, SYBR Green DNA, 72 h; series mostly up to 28.7 µM
# Outline: as §1
# CP194 = assay: as above; conditions: P. falciparum in erythrocytes, SYBR Green DNA, 72 h; series mostly up to 28.7 µM
# Outline: as §1
# CP201 = assay: as above; conditions: P. falciparum in erythrocytes, SYBR Green DNA, 72 h; series mostly up to 28.7 µM
# Outline: as §1
# CP203 = assay: as above; conditions: P. falciparum in erythrocytes, SYBR Green DNA, 72 h; series mostly up to 28.7 µM
# Outline: as §1
# CP211 = assay: as above; conditions: P. falciparum in erythrocytes, SYBR Green DNA, 72 h; series mostly up to 28.7 µM
# Outline: as §1
# CP215 = assay: as above; conditions: P. falciparum in erythrocytes, SYBR Green DNA, 72 h; series mostly up to 28.7 µM
# Outline: as §1
# ATS189 = assay: as above; conditions: P. falciparum in erythrocytes, SYBR Green DNA, 72 h; series mostly up to 28.7 µM
# Outline: as §1
# ATS95 = assay: as above; conditions: P. falciparum in erythrocytes, SYBR Green DNA, 72 h; series mostly up to 28.7 µM
# Outline: as §1
# CP185 = assay: as above; conditions: P. falciparum in erythrocytes, SYBR Green DNA, 72 h; series mostly up to 28.7 µM
# Outline: as §1
# CP217 = assay: as above; conditions: P. falciparum in erythrocytes, SYBR Green DNA, 72 h; series mostly up to 28.7 µM
# Outline: as §1
# CP237 = assay: as above; conditions: P. falciparum in erythrocytes, SYBR Green DNA, 72 h; series mostly up to 28.7 µM
# Outline: as §1
# CP238 = assay: as above; conditions: P. falciparum in erythrocytes, SYBR Green DNA, 72 h; series mostly up to 28.7 µM
# Outline: as §1
# [1] = as above; conditions: P. falciparum in erythrocytes, SYBR Green DNA, 72 h; for activity, negative = inhibition: at 28.7 µM (top of the series)
# Outline: as §1
# AS120 = assay: as above; conditions: P. falciparum in erythrocytes, SYBR Green DNA, 72 h; series mostly up to 28.7 µM
# Outline: as §1
# Potency is the fitted concentration of half-maximal effect.
structure (smiles),measurement,setting,value
C=C1C(=CC=C2CCC[C@@]3(C)[C@@H]2CC[C@H]3[C@H](C)CCCC(C)C)C[C@@H](O)C[C@@H]1O,Potency,3D7,11.2 µM (active)
same,Potency,7G8,10 µM (active)
same,Potency,AA1029,inactive
same,Potency,C2A,10 µM (active)
same,Potency,CP191,11.2 µM (active)
same,Potency,CP192,inactive
same,Potency,CP194,inactive
same,Potency,CP201,inactive
same,Potency,CP203,inactive
same,Potency,CP211,inactive
same,Potency,CP215,inactive
CCCCC(=O)O[C@]1(C(=O)CO)[C@H](C)C[C@H]2[C@@H]3CCC4=CC(=O)C=C[C@]4(C)[C@@]3(F)[C@@H](O)C[C@@]21C,Potency,7G8,8.91 µM (active)
same,Potency,AA1029,inactive
same,Potency,ATS189,inactive
same,Potency,ATS95,inactive
same,Potency,C2A,inactive
same,Potency,CP185,inactive
same,Potency,CP191,inactive
same,Potency,CP192,inactive
same,Potency,CP194,inactive
same,Potency,CP201,inactive
same,Potency,CP211,inactive
same,Potency,CP215,inactive
same,Potency,CP217,inactive
same,Potency,CP237,inactive
same,Potency,CP238,inactive
O=C(O)c1cc(=O)c2c3nc4ccccc4oc-3cc(=O)c2[nH]1,"activity, negative = inhibition",[1]; parasite line A,-19%
same,"activity, negative = inhibition",[1]; parasite line B,-11.6%
same,Potency,3D7,14.1 µM (active)
same,Potency,7G8,1.26 µM (active)
same,Potency,AA1029,inactive
same,Potency,ATS189,inactive
same,Potency,ATS95,inactive
same,Potency,C2A,inactive
same,Potency,CP185,inactive
same,Potency,CP191,inactive
same,Potency,CP192,inactive
same,Potency,CP194,inactive
same,Potency,CP201,inactive
same,Potency,CP203,inactive
same,Potency,CP211,inactive
same,Potency,CP215,inactive
same,Potency,CP217,inactive
same,Potency,CP237,2.82 µM (active)
same,Potency,CP238,inactive
CCN(CC)CCOc1ccc(-c2nc3cc(Cl)ccc3s2)cc1,Potency,7G8,11.2 µM (active)
same,Potency,AS120,inactive
same,Potency,ATS189,inactive
same,Potency,CP185,inactive
same,Potency,CP192,inactive
same,Potency,CP194,inactive
same,Potency,CP201,inactive
same,Potency,CP203,inactive
same,Potency,CP211,inactive
same,Potency,CP215,inactive
same,Potency,CP217,inactive
same,Potency,CP238,inactive
CC1(C)C(C=C(Cl)Cl)C1C(=O)OCc1cccc(Oc2ccccc2)c1 (stereo not drawn),"activity, negative = inhibition",[1]; parasite line A,-2.63%
same,"activity, negative = inhibition",[1]; parasite line B,-6.77%
same,Potency,3D7,inactive
same,Potency,AA1029,inactive
same,Potency,AS120,inactive
same,Potency,ATS189,inactive
same,Potency,ATS95,inactive
same,Potency,C2A,inactive
same,Potency,CP185,inactive
same,Potency,CP191,inactive
same,Potency,CP192,inactive
same,Potency,CP194,inactive
same,Potency,CP201,inactive
same,Potency,CP203,inactive
same,Potency,CP211,inactive
same,Potency,CP215,inactive
same,Potency,CP217,inactive
same,Potency,CP237,inactive
same,Potency,CP238,inactive
O=C(Nc1ccc(Br)cc1)c1cc(Br)c(Br)s1,Potency,[1]; parasite line A,10 µM (active)
same,Potency,7G8,10 µM (active)
same,Potency,CP203,16.9 µM (active)
Clc1cc(Cl)c(OCC#CI)cc1Cl,Potency,[1]; parasite line A,11.2 µM (active)
same,Potency,[1]; parasite line B,11.2 µM (active)
same,Potency,3D7,11.2 µM (active)
same,Potency,7G8,11.2 µM (active)
same,Potency,AA1029,12.6 µM (active)
same,Potency,C2A,8.91 µM (active)
same,Potency,CP192,inactive
CC(C)=O,"activity, negative = inhibition",[1]; parasite line A,-12.1%
same,Potency,3D7,inactive
same,Potency,7G8,inactive
same,Potency,AA1029,inactive
same,Potency,AS120,inactive
same,Potency,ATS189,inactive
same,Potency,C2A,inactive
same,Potency,CP185,inactive
same,Potency,CP191,inactive
same,Potency,CP192,inactive
same,Potency,CP194,inactive
same,Potency,CP201,inactive
same,Potency,CP203,inactive
same,Potency,CP211,inactive
same,Potency,CP215,inactive
same,Potency,CP217,inactive
same,Potency,CP237,inactive
same,Potency,CP238,inactive
O=CCCCC=O,"activity, negative = inhibition",[1]; parasite line A,-0.127%
same,"activity, negative = inhibition",[1]; parasite line B,0.568%
same,Potency,3D7,inactive
same,Potency,7G8,10 µM (active)
same,Potency,AA1029,inactive
same,Potency,AS120,inactive
same,Potency,ATS95,inactive
same,Potency,C2A,inactive
same,Potency,CP185,inactive
same,Potency,CP191,inactive
same,Potency,CP192,inactive
same,Potency,CP194,inactive
same,Potency,CP201,inactive
same,Potency,CP203,inactive
same,Potency,CP211,inactive
same,Potency,CP215,inactive
same,Potency,CP217,inactive
same,Potency,CP237,inactive
same,Potency,CP238,inactive
CC(Cc1ccc(O)c(O)c1)C(C)Cc1ccc(O)c(O)c1 (stereo not drawn),"activity, negative = inhibition",[1]; parasite line A,6.89%
same,"activity, negative = inhibition",[1]; parasite line B,-26.4%
same,Potency,3D7,inactive
same,Potency,7G8,8.91 µM (active)
same,Potency,AA1029,inactive
same,Potency,ATS189,inactive
same,Potency,ATS95,inactive
same,Potency,C2A,inactive
same,Potency,CP185,inactive
same,Potency,CP191,inactive
same,Potency,CP192,inactive
same,Potency,CP194,inactive
same,Potency,CP201,inactive
same,Potency,CP203,inactive
same,Potency,CP211,inactive
same,Potency,CP217,inactive
same,Potency,CP238,inactive
CC1=C(/C=C/C(C)=C/C=C/C(C)=C/CO)C(C)(C)CCC1,Potency,7G8,10 µM (active)
same,Potency,CP192,inactive
same,Potency,CP194,inactive
same,Potency,CP201,inactive
same,Potency,CP211,inactive
same,Potency,CP217,10 µM (active)
COC(=O)[C@H]1[C@H]2CC3c4[nH]c5ccccc5c4CCN3C[C@@H]2CC[C@@H]1O (stereo partly drawn),"activity, negative = inhibition",[1]; parasite line A,14.5%
same,"activity, negative = inhibition",[1]; parasite line B,13.8%
same,Potency,7G8,inactive
same,Potency,AA1029,inactive
same,Potency,AS120,inactive
same,Potency,ATS189,inactive
same,Potency,ATS95,inactive
same,Potency,C2A,inactive
same,Potency,CP185,inactive
same,Potency,CP191,inactive
same,Potency,CP217,inactive
same,Potency,CP237,inactive
same,Potency,CP238,inactive
CN1C(=O)CN2CCc3ccccc3C2c2cc(Cl)ccc21 (stereo not drawn),"activity, negative = inhibition",[1]; parasite line A,-10.8%
same,"activity, negative = inhibition",[1]; parasite line B,-17.4%
same,Potency,3D7,inactive
same,Potency,7G8,12.6 µM (active)
same,Potency,AA1029,inactive
same,Potency,ATS189,inactive
same,Potency,ATS95,inactive
same,Potency,C2A,inactive
same,Potency,CP185,inactive
same,Potency,CP191,inactive
same,Potency,CP192,inactive
same,Potency,CP194,inactive
same,Potency,CP201,inactive
same,Potency,CP203,inactive
same,Potency,CP211,inactive
same,Potency,CP215,inactive
same,Potency,CP238,inactive
O=S(=O)(O)O,"activity, negative = inhibition",[1]; parasite line A,-14.8%
same,"activity, negative = inhibition",[1]; parasite line B,2.3%
same,Potency,7G8,inactive
same,Potency,AA1029,inactive
same,Potency,AS120,inactive
same,Potency,ATS189,inactive
same,Potency,ATS95,inactive
same,Potency,C2A,inactive
same,Potency,CP185,inactive
same,Potency,CP191,inactive
same,Potency,CP192,inactive
same,Potency,CP194,inactive
same,Potency,CP201,inactive
same,Potency,CP203,inactive
same,Potency,CP211,inactive
same,Potency,CP217,inactive
same,Potency,CP237,inactive
same,Potency,CP238,inactive
O=C1CSC2(CCN(CCCN3c4ccccc4Sc4ccc(Cl)cc43)CC2)N1,"activity, negative = inhibition",[1]; parasite line A,-17.8%
same,"activity, negative = inhibition",[1]; parasite line B,-28.1%
same,Potency,7G8,11.2 µM (active)
same,Potency,C2A,inactive
same,Potency,CP185,inactive
same,Potency,CP238,inactive
O=S(=O)(O)c1ccc2c(N=Nc3ccc(S(=O)(=O)O)c4ccccc34)c(O)c(S(=O)(=O)O)cc2c1,"activity, negative = inhibition",[1]; parasite line A,-19.8%
same,"activity, negative = inhibition",[1]; parasite line B,-30%
same,Potency,3D7,inactive
same,Potency,7G8,inactive
same,Potency,AA1029,inactive
same,Potency,AS120,inactive
same,Potency,ATS189,inactive
same,Potency,C2A,inactive
same,Potency,CP185,inactive
same,Potency,CP191,inactive
same,Potency,CP192,inactive
same,Potency,CP194,inactive
same,Potency,CP201,inactive
same,Potency,CP203,inactive
same,Potency,CP211,inactive
same,Potency,CP217,inactive
same,Potency,CP237,inactive
same,Potency,CP238,inactive
